In the supplement of paper PMC9023506:
Structures can show the parent of a compound that is named as a salt.

test system: Danio rerio larvae (5 dpf); assay: activity during period 15 (no stimuli), difference vs DMSO (percentage points (treated minus DMSO)); higher = more of the behaviour than the DMSO vehicle control; conditions: 10 µM; exposure time: 3 h pre-incubation + 3 h imaging
Experimental: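 5-dpf wild-type zebrafish larvae were imaged in 96-well plates. They were treated with 190 Tocris FDA-approved drugs at 10 µM (1 µl/ml DMSO) for 3 h before and 3 h during imaging at 28.5 °C, 48 larvae per drug. Automated image analysis gave % time moving and optomotor responses. Values are drug group mean minus DMSO vehicle mean (n=844), in percentage points, for 10 behaviours.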

SMILES	activity during period 15
CCc1ccc(CCOc2ccc(CC3SC(=O)NC3=O)cc2)nc1 (stereo not given) [Pioglitazone hydrochloride]	-0.879
O=C(O)c1cc(/N=N/c2ccc(S(=O)(=O)Nc3ccccn3)cc2)ccc1O [Sulfasalazine]	15.3
COC(=O)C1=C(C)NC(C)=C(C(=O)OC(C)C)C1c1cccc2nonc12 (stereo not given) [Isradipine]	-12.3
Nc1nc(NC2CC2)c2ncn([C@H]3C=C[C@@H](CO)C3)c2n1 [Abacavir hemisulfate]	-3.3
COc1c(C)c2c(c(O)c1C/C=C(\C)CCC(=O)O)C(=O)OC2 [Mycophenolic acid]	9.46
Nc1ncn([C@@H]2O[C@H](CO)[C@@H](O)[C@H]2O)c(=O)n1 [5-Azacytidine]	1.42
CCOc1nc2cccc(C(=O)O)c2n1Cc1ccc(-c2ccccc2-c2nnn[nH]2)cc1 [Candesartan]	-1.51
COC(c1ccccc1)(c1ccccc1)[C@H](Oc1nc(C)cc(C)n1)C(=O)O [Ambrisentan]	-4.72
O=C1CCc2cc(OCCCCc3nnnn3C3CCCCC3)ccc2N1 [Cilostazol]	3.03
NC(=O)N1c2ccccc2C=Cc2ccccc21 [Carbamazepine]	-0.716
COc1ccccc1Oc1c(NS(=O)(=O)c2ccc(C(C)(C)C)cc2)nc(-c2ncccn2)nc1OCCO [Bosentan]	-4.44
COc1ccc(Cl)cc1C(=O)NCCc1ccc(S(=O)(=O)NC(=O)NC2CCCCC2)cc1 [Glibenclamide]	-4.16
CCOC(=O)C1=C(COCCN)NC(C)=C(C(=O)OC)C1c1ccccc1Cl (stereo not given) [Amlodipine besylate]	3.16
CCOC(=O)[C@H](CCc1ccccc1)N[C@@H](C)C(=O)N1[C@H](C(=O)O)C[C@@H]2CCC[C@@H]21 [Ramipril]	-2.34
CC(C)(C)NC(=O)[C@@H]1C[C@@H]2CCCC[C@@H]2CN1C[C@@H](O)[C@H](Cc1ccccc1)NC(=O)[C@H](CC(N)=O)NC(=O)c1ccc2ccccc2n1 [Saquinavir mesylate]	-12.8
CCCCNc1cc(C(=O)O)cc(S(N)(=O)=O)c1Oc1ccccc1 [Bumetanide]	-2.8
O=C(Nc1c(Cl)cncc1Cl)c1ccc(OC(F)F)c(OCC2CC2)c1 [Roflumilast]	-9.33
NS(=O)(=O)c1cc2c(cc1Cl)NC(C1CC3C=CC1C3)NS2(=O)=O (stereo not given) [Cyclothiazide]	3.93
CC1=Nc2ccc(Cl)cc2S(=O)(=O)N1 [Diazoxide]	2.35
CC(C)Nc1cccnc1N1CCN(C(=O)c2cc3cc(NS(C)(=O)=O)ccc3[nH]2)CC1 [Delavirdine mesylate]	-4.9

SMILES	activity during period 15
OCCN(CCO)c1nc(N2CCCCC2)c2nc(N(CCO)CCO)nc(N3CCCCC3)c2n1 [Dipyridamole]	-5.46
Clc1ccc(COC(Cn2ccnc2)c2ccc(Cl)cc2Cl)c(Cl)c1 (stereo not given) [Miconazole nitrate]	-12.8
Cc1ccccc1C(=O)Nc1ccc(C(=O)N2CCCC(O)c3cc(Cl)ccc32)c(C)c1 (stereo not given) [Tolvaptan]	-8.09
OCCN1C[C@H](O)[C@@H](O)[C@H](O)[C@H]1CO [Miglitol]	-4.45
Clc1ccccc1C(c1ccccc1)(c1ccccc1)n1ccnc1 [Clotrimazole]	-30.5
CCOc1ccccc1OCCN[C@H](C)Cc1ccc(OC)c(S(N)(=O)=O)c1 [Tamsulosin hydrochloride]	2.6
CC(C)C(=O)Nc1ccc([N+](=O)[O-])c(C(F)(F)F)c1 [Flutamide]	-0.963
Nc1cc(N2CCCCC2)nc(N)[n+]1[O-] [Minoxidil]	6.89
CC(C)CN(C[C@@H](O)[C@H](Cc1ccccc1)NC(=O)O[C@H]1CO[C@H]2OCC[C@H]21)S(=O)(=O)c1ccc(N)cc1 [Darunavir]	11.1
COCCc1ccc(OCC(O)CNC(C)C)cc1 (stereo not given) [Metoprolol tartrate]	3.61
COc1cc2ncnc(Nc3ccc(F)c(Cl)c3)c2cc1OCCCN1CCOCC1 [Iressa]	-0.986
Cc1cc2c(s1)Nc1ccccc1N=C2N1CCN(C)CC1 [Olanzapine]	5.7
CC(c1cc2ccccc2s1)N(O)C(N)=O (stereo not given) [Zileuton]	3.35
OCCOCCN1CCN(C2=Nc3ccccc3Sc3ccccc32)CC1 [Quetiapine hemifumarate]	16.8
NC(=O)OCC(COC(N)=O)c1ccccc1 [Felbamate]	0.376
CNC(=O)c1cc(Oc2ccc(NC(=O)Nc3ccc(Cl)c(C(F)(F)F)c3)cc2)ccn1 [Sorafenib]	8.65
CCCc1nn(C)c2c(=O)[nH]c(-c3cc(S(=O)(=O)N4CCN(C)CC4)ccc3OCC)nc12 [Sildenafil citrate]	-20.2
C[C@@H]1C[C@H]2[C@@H]3CCC4=CC(=O)C=C[C@]4(C)[C@@]3(F)[C@@H](O)C[C@]2(C)[C@@]1(O)C(=O)CO [Dexamethasone]	2.91
CCCc1nc(C(C)(C)O)c(C(=O)O)n1Cc1ccc(-c2ccccc2-c2nnn[nH]2)cc1 [Olmesartan]	4.45
Nc1nc2[nH]cc(CCc3ccc(C(=O)N[C@@H](CCC(=O)O)C(=O)O)cc3)c2c(=O)[nH]1 [Pemetrexed]	1.39
